Records with an inconclusive call do not appear. The source made the active and inactive calls. Calls come from the whole dose curve; as a rule, active = well fitted inhibition curve with a large enough effect; inconclusive = small, poorly fitted or top-dose-only effect; inactive = flat fitted curve, though single readings scatter.
Assays:
Assay in all cases: qHTS profiling for inhibitors of Plasmodium falciparum proliferation (AID 504749); note: nearly all actives have a fitted effect of over 60% in size
Conditions in all cases: P. falciparum in erythrocytes, SYBR Green DNA, 72 h; series mostly up to 28.7 µM
CP217 = tested on: CP217
Outline: (§1)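 SYBR Green fluorescence (ex 485 nm, em 535 nm) reports parasite DNA after 72 h compound exposure of infected red cells at 0.3% parasitemia, 2.5% hematocrit; signal normalized to 0.29 uM artemisinin and vehicle wells.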

CP237 = tested on: CP237
Outline: as §1

CP238 = tested on: CP238
Outline: as §1

CP247 = tested on: CP247
Outline: as §1

CP250 = tested on: CP250
Outline: as §1

CP252 = tested on: CP252
Outline: as §1

CP256 = tested on: CP256
Outline: as §1

CP260 = tested on: CP260
Outline: as §1

CP262 = tested on: CP262
Outline: as §1

CP265 = tested on: CP265
Outline: as §1

CP266 = tested on: CP266
Outline: as §1

CP268 = tested on: CP268
Outline: as §1

CP269 = tested on: CP269
Outline: as §1

CP286 = tested on: CP286
Outline: as §1

CP291 = tested on: CP291
Outline: as §1

CP297 = tested on: CP297
Outline: as §1

CP305 = tested on: CP305
Outline: as §1

CP315 = tested on: CP315
Outline: as §1

CP325 = tested on: CP325
Outline: as §1

CP329 = tested on: CP329
Outline: as §1

Measured: Potency

CCOC(=O)c1ccc(O)cc1
inactive: all assays above

COc1ccc(Cl)cc1C(=O)NCCc1ccc(S(=O)(=O)NC(=O)NC2CCCCC2)cc1
inactive: all assays above

N[C@@H](CSCCCO)C(=O)O
inactive: all assays above

CCOC(=O)[C@H](CCc1ccccc1)N[C@@H](C)C(=O)N1C(=O)N(C)C[C@H]1C(=O)O
inactive: all assays above

NC(=O)NNc1ccccc1
inactive: all assays above

CCCCCCCCCCCCCCCCCCOCC(O)CO (stereo not given)
inactive: all assays above

C[C@@H]1CN(c2c(F)c(F)c3c(=O)c(C(=O)O)cn(C4CC4)c3c2F)C[C@H](C)N1
inactive: all assays above

COc1ccc2c(c1)C(=O)N(CCc1ccc(S(=O)(=O)NC(=O)NC3CCCCC3)cc1)C(=O)C2(C)C
inactive: all assays above

CCCCC(CC)COC(=O)c1ccccc1O (stereo not given)
inactive: all assays above

Nc1ccc(S(=O)(=O)Nc2ccccc2)cc1
inactive: all assays above

O=C1NS(=O)(=O)c2ccccc21
inactive: all assays above

CC(=O)Nc1ccc(/C=N/NC(N)=S)cc1
inactive: all assays above

CC(O)COc1ccccc1 (stereo not given)
inactive: all assays above

CCOc1ccc2ccccc2c1C(=O)N[C@@H]1C(=O)N2[C@@H]1SC(C)(C)[C@@H]2C(=O)O
inactive: all assays above
